Reference: PubChem BioAssay
Calls of active or inactive are those of the source.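 Rule for the calls: active = NADPH fluorescence slope more negative than the mean of all samples by about 3 SD, 99.7% confidence; inactive = the rest.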

biological target: Voltage-gated potassium channel subunit beta-2 (Rattus norvegicus) (UniProt P62483); assay: enhancers of rat Kvbeta2 NADPH turnover – biochemical, NADPH fluorescence, primary screen (AID 623); conditions: Recombinant KvBeta, NADPH fluorescence decrease slope, 10 min; at 10 µM; hits give low values;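 note: fluorescence intensity change per second fitted from 20 to 320 s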
Sequence (P62483 whole entry, looked up): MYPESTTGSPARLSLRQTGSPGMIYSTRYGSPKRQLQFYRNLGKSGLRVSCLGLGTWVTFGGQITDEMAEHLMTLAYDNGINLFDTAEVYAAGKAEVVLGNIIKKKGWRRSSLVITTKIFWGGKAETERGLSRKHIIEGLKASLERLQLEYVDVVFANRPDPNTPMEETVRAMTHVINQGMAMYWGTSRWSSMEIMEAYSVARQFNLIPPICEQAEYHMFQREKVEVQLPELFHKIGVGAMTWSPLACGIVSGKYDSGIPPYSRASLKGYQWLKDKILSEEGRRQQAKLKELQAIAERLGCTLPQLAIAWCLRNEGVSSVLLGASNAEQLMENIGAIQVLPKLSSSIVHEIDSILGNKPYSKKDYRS

NADPH fluorescence slope, inactive:
O=C(NCc1ccco1)c1cccc(S(=O)(=O)N2CCCCC2)c1 3.8e-05, O=C(O)c1ccc(C2SCC(=O)N2Cc2ccccc2)cc1 (stereo unspecified) 1.2e-05, Nc1cc(N)nc(SCc2ccccc2)n1 1.3e-05, O=C(NCCCN1CCN(c2cccc(Cl)c2)CC1)c1ccc(N2CCCC2=O)cc1 -5.9e-05, COc1ccccc1-n1c(SCC(=O)NC(C)(C)C)nnc1-c1ccco1 -2.6e-05, O=C(NCc1ccco1)c1cc2sccc2n1Cc1ccccc1 5.4e-05, CC(Sc1n[nH]c(=O)[nH]c1=O)C(=O)OCc1ccccc1 (stereo unspecified) -2.2e-05, COc1ccc(OC)c(Nc2nc(-c3cccs3)cs2)c1 -6e-05, COc1cc(NC(=O)Nc2cccc(C(C)=O)c2)cc(OC)c1OC -4.1e-05, CN1CCN(c2ccc(Cl)cc2NC(=O)c2cccc(S(=O)(=O)N(C)C)c2)CC1 -2e-05, Brc1ccc2ncnc(Nc3ccc(N4CCOCC4)cc3)c2c1 -5.5e-05, COc1ccc(Cl)cc1NC(=O)CSc1nncn1-c1cccnc1 1.5e-05, COc1cccc(NC(=O)c2ccccc2NS(C)(=O)=O)c1 -3.8e-05, O=S(=O)(c1cccc2c(S(=O)(=O)N3CCCC3)cccc12)N1CCCC1 6.6e-06, CCN1CCN(c2nc3c(c(=O)n(C)c(=O)n3C)n2Cc2cccc3ccccc23)CC1 -5.6e-05, Cn1c(-c2ccccc2)cnc1SCc1nc2ccccc2c(=O)[nH]1 -6.5e-05
